The sample as a whole holds a higher share of the strongest signals than the screen did.
How the values were obtained:
Test in all cases: glycan array binding signal (z-score within array); higher = stronger binding
Conditions in all cases: glycan notation: IUPAC condensed, linker removed
[1] = target: Fuc(a1-2)Gal(b1-4)GlcNAc(b1-6)GalNAc
How it was run: (§1)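 Glycan array binding is given as a within-array Z-score, which can be read as non-binding when negative. The arrays, 3228 of them, came from the Consortium for Functional Glycomics database and were retained only where the protein sequence was available. Z-scores were averaged across arrays of the same protein sequence at different concentrations or buffers and across linkers.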

[2] = target: Fuc(a1-2)[Gal(a1-4)]Gal(b1-4)GlcNAc
How it was run: as §1

[3] = target: Fuc(a1-2)[GalNAc(a1-3)]Gal
How it was run: as §1

[4] = target: Fuc(a1-2)[GalNAc(a1-3)]Gal(b1-4)GlcNAc(b1-2)Man
How it was run: as §1

Fuc(a1-3)GlcNAc = target: Fuc(a1-3)GlcNAc
How it was run: as §1

[5] = target: Fuc(a1-3)[Gal(b1-4)]GlcNAc(b1-2)Man
How it was run: as §1

[6] = target: Fuc(a1-3)[Gal(b1-4)]GlcNAc(b1-3)Gal(b1-4)[Fuc(a1-3)]GlcNAc(b1-3)Gal(b1-4)[Fuc(a1-3)]GlcNAc
How it was run: as §1

Gal(a1-2)Gal = target: Gal(a1-2)Gal
How it was run: as §1

Gal(a1-3)Gal(b1-4)Glc = target: Gal(a1-3)Gal(b1-4)Glc
How it was run: as §1

[7] = target: Gal(b1-3)GlcNAc(b1-2)Man(a1-3)[Gal(b1-3)GlcNAc(b1-2)Man(a1-6)]Man(b1-4)GlcNAc(b1-4)[Fuc(a1-6)]GlcNAc
How it was run: as §1

[8] = target: Gal(b1-3)[Fuc(a1-4)]GlcNAc(b1-3)Gal(b1-4)[Fuc(a1-3)]GlcNAc
How it was run: as §1

[9] = target: Gal(b1-4)GlcNAc(b1-2)Man(a1-3)[Gal(b1-4)GlcNAc(b1-2)Man(a1-6)]Man(b1-4)GlcNAc(b1-4)[Fuc(a1-6)]GlcNAc
How it was run: as §1

[10] = target: Gal(b1-4)GlcNAc(b1-2)[Gal(b1-4)GlcNAc(b1-6)]Man(a1-6)[Gal(b1-4)GlcNAc(b1-2)Man(a1-3)]Man(b1-4)GlcNAc(b1-4)[Fuc(a1-6)]GlcNAc
How it was run: as §1

[11] = target: Gal(b1-4)GlcNAc(b1-3)Gal(b1-3)GlcNAc
How it was run: as §1

[12] = target: Gal(b1-4)GlcNAc(b1-3)Gal(b1-4)GlcNAc(b1-2)Man(a1-3)[Gal(b1-4)GlcNAc(b1-3)Gal(b1-4)GlcNAc(b1-2)Man(a1-6)]Man(b1-4)GlcNAc(b1-4)[Fuc(a1-6)]GlcNAc
How it was run: as §1

[13] = target: Gal(b1-4)GlcNAc(b1-3)Gal(b1-4)GlcNAc(b1-3)Gal(b1-4)GlcNAc
How it was run: as §1

[14] = target: Gal(b1-4)GlcNAc(b1-3)Gal(b1-4)GlcNAc(b1-3)Gal(b1-4)GlcNAc(b1-3)Gal(b1-4)GlcNAc(b1-3)Gal(b1-4)GlcNAc(b1-2)Man(a1-3)[Gal(b1-4)GlcNAc(b1-3)Gal(b1-4)GlcNAc(b1-3)Gal(b1-4)GlcNAc(b1-3)Gal(b1-4)GlcNAc(b1-3)Gal(b1-4)GlcNAc(b1-2)Man(a1-6)]Man(b1-4)GlcNAc(b1-4)[Fuc(a1-6)]GlcNAc
How it was run: as §1

[15] = target: Gal(b1-4)GlcNAc(b1-3)GalNAc
How it was run: as §1

Gal(b1-4)GlcNAc6P = target: Gal(b1-4)GlcNAc6P
How it was run: as §1

[16] = target: GalNAc(a1-3)GalNAc(b1-3)Gal(a1-4)Gal(b1-4)GlcNAc
How it was run: as §1

[17] = target: GalNAc(b1-3)Gal(a1-4)Gal(b1-4)GlcNAc
How it was run: as §1

[18] = target: GalNAc(b1-4)GlcNAc(b1-2)Man(a1-3)[GalNAc(b1-4)GlcNAc(b1-2)Man(a1-6)]Man(b1-4)GlcNAc(b1-4)GlcNAc
How it was run: as §1

[19] = target: GlcA3S(b1-3)Gal(b1-4)GlcNAc(b1-2)Man
How it was run: as §1

[20] = target: GlcNAc(a1-4)Gal(b1-3)GlcNAc
How it was run: as §1

[21] = target: GlcNAc(b1-2)Man(a1-3)[GlcNAc(b1-2)Man(a1-6)]Man(b1-4)GlcNAc(b1-4)GlcNAc
How it was run: as §1

[22] = target: GlcNAc(b1-2)Man(a1-3)[GlcNAc(b1-2)Man(a1-6)]Man(b1-4)GlcNAc(b1-4)[Fuc(a1-6)]GlcNAc
How it was run: as §1

[23] = target: GlcNAc(b1-2)[GlcNAc(b1-4)]Man(a1-3)[GlcNAc(b1-4)][GlcNAc(b1-2)Man(a1-6)]Man(b1-4)GlcNAc(b1-4)GlcNAc
How it was run: as §1

[24] = target: GlcNAc(b1-2)[GlcNAc(b1-6)]Man(a1-6)[GlcNAc(b1-2)Man(a1-3)]Man(b1-4)GlcNAc(b1-4)[Fuc(a1-6)]GlcNAc
How it was run: as §1

[25] = target: GlcNAc(b1-3)Gal(b1-4)GlcNAc(b1-2)Man(a1-3)[GlcNAc(b1-3)Gal(b1-4)GlcNAc(b1-2)Man(a1-6)]Man(b1-4)GlcNAc(b1-4)[Fuc(a1-6)]GlcNAc
How it was run: as §1

[26] = target: GlcNAc(b1-3)Gal(b1-4)GlcNAc(b1-3)Gal(b1-4)GlcNAc(b1-2)Man(a1-3)[GlcNAc(b1-3)Gal(b1-4)GlcNAc(b1-3)Gal(b1-4)GlcNAc(b1-2)Man(a1-6)]Man(b1-4)GlcNAc(b1-4)[Fuc(a1-6)]GlcNAc
How it was run: as §1

[27] = target: Man(a1-3)[Man(a1-6)]Man(b1-4)GlcNAc(b1-4)[Fuc(a1-6)]GlcNAc
How it was run: as §1

MurNAc(b1-4)GlcNAc = target: MurNAc(b1-4)GlcNAc
How it was run: as §1

[28] = target: Neu5Ac(a2-3)Gal(b1-3)GalNAc(b1-4)[Neu5Ac(a2-3)]Gal(b1-4)Glc
How it was run: as §1

[29] = target: Neu5Ac(a2-3)Gal(b1-3)GlcNAc(b1-2)Man(a1-3)[GlcNAc(b1-4)][Neu5Ac(a2-3)Gal(b1-3)GlcNAc(b1-2)Man(a1-6)]Man(b1-4)GlcNAc(b1-4)GlcNAc
How it was run: as §1

[30] = target: Neu5Ac(a2-3)Gal(b1-3)[Fuc(a1-4)]GlcNAc(b1-3)Gal(b1-3)[Fuc(a1-4)]GlcNAc
How it was run: as §1

[31] = target: Neu5Ac(a2-3)Gal(b1-4)GlcNAc(b1-3)Gal(b1-4)GlcNAc(b1-3)GalNAc
How it was run: as §1

[32] = target: Neu5Ac(a2-3)Gal(b1-4)GlcNAc(b1-3)Gal(b1-4)GlcNAc(b1-3)[Neu5Ac(a2-3)Gal(b1-4)GlcNAc(b1-3)Gal(b1-4)GlcNAc(b1-6)]GalNAc
How it was run: as §1

[33] = target: Neu5Ac(a2-3)Gal(b1-4)GlcNAc(b1-6)GalNAc
How it was run: as §1

[34] = target: Neu5Ac(a2-3)Gal(b1-4)GlcNAc(b1-6)[Gal(b1-3)]GalNAc
How it was run: as §1

[35] = target: Neu5Ac(a2-3)Gal(b1-4)GlcNAc(b1-6)[Neu5Ac(a2-3)Gal(b1-3)]GalNAc
How it was run: as §1

[36] = target: Neu5Ac(a2-3)Gal(b1-4)GlcNAc6S
How it was run: as §1

[37] = target: Neu5Ac(a2-6)Gal(b1-4)GlcNAc(b1-2)Man(a1-3)[Neu5Ac(a2-6)Gal(b1-4)GlcNAc(b1-2)Man(a1-6)]Man(b1-4)GlcNAc(b1-4)[Fuc(a1-6)]GlcNAc
How it was run: as §1

[38] = target: Neu5Ac(a2-6)Gal(b1-4)GlcNAc(b1-3)Gal(b1-3)GlcNAc
How it was run: as §1

[39] = target: Neu5Ac(a2-8)Neu5Ac(a2-3)Gal(b1-4)Glc
How it was run: as §1

[40] = target: Neu5Ac(a2-8)Neu5Ac(a2-3)[GalNAc(b1-4)]Gal(b1-4)Glc
How it was run: as §1

[41] = target: Neu5Gc(b2-6)Gal(b1-4)GlcNAc
How it was run: as §1

Binder: APVPVTKLVCDGDTYKCTAYLDFGDGRWVAQWDTNVFHTG [PhoSpL (Pholiota squarrosa)]
- glycan array binding signal (z-score) [1]: -0.46
- glycan array binding signal (z-score) [2]: 0.637
- glycan array binding signal (z-score) [3]: -0.032
- glycan array binding signal (z-score) [4]: 0.067
- glycan array binding signal (z-score) (Fuc(a1-3)GlcNAc): -0.427
- glycan array binding signal (z-score) [5]: -0.336
- glycan array binding signal (z-score) [6]: -0.179
- glycan array binding signal (z-score) (Gal(a1-2)Gal): -0.168
- glycan array binding signal (z-score) (Gal(a1-3)Gal(b1-4)Glc): 0.101
- glycan array binding signal (z-score) [7]: 6.05
- glycan array binding signal (z-score) [8]: -0.256
- glycan array binding signal (z-score) [9]: 13.4
- glycan array binding signal (z-score) [10]: 8.42
- glycan array binding signal (z-score) [11]: 0.027
- glycan array binding signal (z-score) [12]: 1.94
- glycan array binding signal (z-score) [13]: -0.517
- glycan array binding signal (z-score) [14]: 0.488
- glycan array binding signal (z-score) [15]: -0.135
- glycan array binding signal (z-score) (Gal(b1-4)GlcNAc6P): -0.747
- glycan array binding signal (z-score) [16]: 0.539
- glycan array binding signal (z-score) [17]: 0.249
- glycan array binding signal (z-score) [18]: 1.41
- glycan array binding signal (z-score) [19]: -0.16
- glycan array binding signal (z-score) [20]: -0.307
- glycan array binding signal (z-score) [21]: -0.238
- glycan array binding signal (z-score) [22]: 4.77
- glycan array binding signal (z-score) [23]: -0.113
- glycan array binding signal (z-score) [24]: 4.35
- glycan array binding signal (z-score) [25]: 2.47
- glycan array binding signal (z-score) [26]: 1.44
- glycan array binding signal (z-score) [27]: 6.32
- glycan array binding signal (z-score) (MurNAc(b1-4)GlcNAc): -0.337
- glycan array binding signal (z-score) [28]: 0.143
- glycan array binding signal (z-score) [29]: -0.151
- glycan array binding signal (z-score) [30]: -0.57
- glycan array binding signal (z-score) [31]: 0.1
- glycan array binding signal (z-score) [32]: -0.169
- glycan array binding signal (z-score) [33]: -0.386
- glycan array binding signal (z-score) [34]: 0.254
- glycan array binding signal (z-score) [35]: -0.322
- glycan array binding signal (z-score) [36]: 0.087
- glycan array binding signal (z-score) [37]: 4.01
- glycan array binding signal (z-score) [38]: -0.422
- glycan array binding signal (z-score) [39]: -0.197
- glycan array binding signal (z-score) [40]: -0.373
- glycan array binding signal (z-score) [41]: 0.132
